# IDE cell activ: human IDE activators in live cells, primary screen, fluorescence polarization, HEK cells, FAbeta-B substrate; Insulin-degrading enzyme (Homo sapiens), P14735; FAbeta-B cleavage; 0% vehicle, 100% cell-free pure enzyme wells; 340,000 compounds, 0.073% hits; AID 493087, 2011; activation, % at 5.96 µM;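 active means activation above the mean of all tested compounds plus 3 SD, set per screening campaign, cut at about 17% in these data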
# SUMO Mot1 rescue: yeast Mot1-301 growth rescue at high temperature, primary screen, SUMOylation pathway inhibitor project, S. cerevisiae, ATP luminescence, 38.5C; S. cerevisiae Mot1-301 growth rescue; percent above DMSO median, 100 means doubled; growth rescue, % at 18.8 µM; 320,000 compounds, 1% hits;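 active means every valid replicate shows activation above 250% relative to neutral control wells; inactive means the rest, any valid replicate at or below 250%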;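 further: OY570 slx delta 5 strain wells were the positive control but not used for scaling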
# HDAC3 inh: HDAC3 deacetylase inhibitors, primary screen, biochemical, fluorescence, cell-free homogeneous; Histone deacetylase 3 (Homo sapiens), O15379; recombinant HDAC3, fluorogenic peptide/trypsin coupled; inhibition, % at 8.3 µM; 320,000 compounds, 0.15% hits; AID 2718, 2010; in the data active means inhibition above about 26%, passing the limit was not always enough
# IDE inh: human IDE inhibitors in live cells, primary screen, fluorescence polarization, HEK cells, FAbetaB substrate | 320,000 compounds, 0.41% hits | AID 434962, 2010 | Insulin-degrading enzyme (Homo sapiens), P14735 | inhibition, % at 5.59 µM | FAbetaB cleavage;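 active means percent inhibition above the average of all tested compounds plus 3 SD, set per screening campaign, cut at about 16% in these data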;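 further: IDE supplied by intact live HEK cells; FP after avidin binding of uncleaved biotin substrate so inhibition keeps polarization high; 0% = DMSO wells and 100% = 60 µM reference IDE inhibitor Ii1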
# LANA-H2B inh: blockers of LANA interaction with H2A/H2B – biochemical, FP readout, HTS, primary screen. inhibition, % (test concentration not listed). cell-free LANA-H2A/H2B peptide, fluorescence polarization. Protein LANA1 (Human herpesvirus 8 type P (isolate GK18)), Q9QR71. 320,000 compounds, 0.6% hits; in the data active means inhibition mostly above about 10%, no sharp cut-off; inactive means mostly below about 6.7%
# Target sequence (Q9QR71 whole entry, looked up): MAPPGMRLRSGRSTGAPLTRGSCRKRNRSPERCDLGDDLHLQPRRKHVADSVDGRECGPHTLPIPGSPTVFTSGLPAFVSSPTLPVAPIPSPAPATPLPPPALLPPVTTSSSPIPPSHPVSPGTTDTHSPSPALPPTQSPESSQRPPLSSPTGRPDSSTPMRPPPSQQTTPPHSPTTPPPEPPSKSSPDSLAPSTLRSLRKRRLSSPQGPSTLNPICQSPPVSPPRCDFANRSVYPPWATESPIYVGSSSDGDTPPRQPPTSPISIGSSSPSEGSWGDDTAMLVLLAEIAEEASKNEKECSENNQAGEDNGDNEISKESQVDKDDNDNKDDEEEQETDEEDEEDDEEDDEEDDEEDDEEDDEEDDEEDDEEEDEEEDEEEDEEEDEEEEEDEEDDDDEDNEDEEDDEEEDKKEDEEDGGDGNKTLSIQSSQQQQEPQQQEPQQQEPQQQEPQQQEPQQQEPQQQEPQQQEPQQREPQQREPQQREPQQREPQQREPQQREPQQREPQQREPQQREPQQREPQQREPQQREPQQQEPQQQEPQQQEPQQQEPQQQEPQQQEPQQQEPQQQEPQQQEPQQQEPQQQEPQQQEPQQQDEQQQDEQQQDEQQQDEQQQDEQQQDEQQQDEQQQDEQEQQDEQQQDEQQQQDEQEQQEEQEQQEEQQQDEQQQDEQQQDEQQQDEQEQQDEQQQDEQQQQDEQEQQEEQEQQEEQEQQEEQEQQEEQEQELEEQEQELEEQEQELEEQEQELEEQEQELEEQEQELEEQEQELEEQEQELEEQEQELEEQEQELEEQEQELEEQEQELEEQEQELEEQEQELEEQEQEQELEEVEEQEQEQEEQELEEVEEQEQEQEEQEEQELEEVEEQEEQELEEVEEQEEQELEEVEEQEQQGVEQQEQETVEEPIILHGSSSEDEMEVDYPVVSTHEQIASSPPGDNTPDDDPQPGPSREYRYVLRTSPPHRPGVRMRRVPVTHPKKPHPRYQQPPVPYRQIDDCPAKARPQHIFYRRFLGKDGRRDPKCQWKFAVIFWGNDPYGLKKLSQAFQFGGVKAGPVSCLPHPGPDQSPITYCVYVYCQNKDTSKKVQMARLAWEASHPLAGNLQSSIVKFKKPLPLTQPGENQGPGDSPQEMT
# Numbers without * were called inactive; i = inactive; nt = no result given; + = active, no number; ! = not confirmed by another sample. Compounds with a hit are over-represented: about 2.1% of the library has one in this group of screens.
SMILES,IDE cell activ,SUMO Mot1 rescue,HDAC3 inh,IDE inh,LANA-H2B inh
O=C(O)CCNC(=O)CCCn1nnc2ccccc2c1=O,5,-12,-8,-1,92*
Cc1nn(C)cc1CNC(=O)Nc1ccc(Br)cc1Cl,1,14,nt,0,2
O=C(N/C(=C\c1cccs1)C(=O)N1CCCCCC1)c1ccccc1,3,312*,5,2,-1
O=C(c1cnn(C(=O)c2ccc(O)cc2)c1)c1ccccc1O,nt,60,76*,3,-2
CN(C)C(=O)CSc1nnc(Cc2ccc([N+](=O)[O-])cc2)o1,6,7,1,-3,-1
O=C(CNC(=O)c1ccc(S(=O)(=O)N2CCCC2)cc1)N/N=C/c1c(Cl)cccc1Cl,-5,-11,7,18*,-1
C[C@@H]1CN([C@H](C)CO)C(=O)c2cc(NC(=O)Nc3ccc4c(c3)OCO4)ccc2O[C@H]1CN(C)Cc1ccncc1,2,-3,-4,-1,+
O=C(Nc1cccc(-n2cnnn2)c1)c1cc(Cl)nc(Cl)c1,-2,-2,-2,-1,0
CN1CCN(CCCNC(=O)CN2C(=O)COc3ccccc32)CC1,7,241,-2,2,-2
CCOC(=O)c1ccc(NC(=O)CCCN2C(=O)NC3(CCCC3)C2=O)cc1,5,-4,-5,-4,12*
Cc1cccc(NC(=O)CSc2cccc3cccnc23)c1,10,-7,3,8,5
O=C(/C=C/c1cccs1)Nc1nncs1,-1,1,1,0,15*
Cc1ccc(-c2noc(C3CCCN(C(=O)c4cccc(F)c4)C3)n2)cc1 (stereo not given),4,-9,4,-4,16*
CCC(=O)C1CCCN(C(=O)CCc2nnc(C3(c4ccc(Cl)cc4)CCC3)o2)C1 (stereo not given),1,-1,2,7,-1
COC(=O)C1=C(C)N(Cc2ccccc2)C(=NCc2ccccc2)N[C@H]1c1cccc(F)c1,4,104,-4,3,-2
Nc1cc(C(=O)OCC(=O)Nc2cccc(S(=O)(=O)N3CCOCC3)c2)ccc1Cl,2,92,-22,8,-4
Nc1nc(N)c(Cc2ccc(Cl)cc2Cl)c(N)n1,-1,-1,2,3,32*
Oc1ccccc1N1CCN(c2nnnn2-c2ccccc2)CC1,-3,439*,2,-2,-2
Cc1cc(C)c2c(C)[nH]nc2n1,nt,200,4,1,-6
O=C(N/C(=C\c1ccc([N+](=O)[O-])cc1)C(=O)N1CCCCC1)c1ccccc1,5,-14,0,-2,13*
CCOc1cc(C(=S)N2CCCC2)ccc1OCc1ccccc1,2,-18,3,3,9.2*
N#CCc1ccc(Oc2ncccn2)cc1,6,356*,2,-4,-2
O=C1CC(c2ccccc2)Oc2cc(O)cc(O)c21 (stereo not given),7,8,9,3,-2
CC(=O)c1cccc(NC(=S)NC(=O)c2ccc(C)cc2Cl)c1,1,24,1,0,36*
CCCC(=O)Nc1ccc(NC(=O)c2ccccc2OC)cn1,2,-8,7,2,-1
SMILES,IDE cell activ,SUMO Mot1 rescue,HDAC3 inh,IDE inh,LANA-H2B inh
COc1ccc2nc3sc(C(=O)N4CCN(C)CC4)cc3cc2c1,3,13,-4,5,-3
CCc1cccc(C)c1NC(=O)CSc1nnc(C)o1,1,-10,3,-3,-2
C/C(CC(=O)Nc1ccc(N(C)C)cc1)=N\NC(=O)c1ccc(Cl)cc1,-4,-1,5,2,-1
C[N+](C)(C)c1ccc(/C=N/Nc2nc(Cl)c(C#N)c(Cl)c2Cl)cc1,-3,4,3,-1,54*
Cc1csc(CCc2nc(C)cs2)n1,1,240,-2,5,8.4*
C=CCOc1ccc(/C(O)=C2/C(=O)C(=O)N(CCCN3CCOCC3)C2c2ccc(OC)cc2)cc1 (stereo not given),4,-24,0,11,16*
C[C@]12c3[nH]c4ccccc4c3CCN1C(=O)C(CC(=O)NCc1cccc(C(F)(F)F)c1)C[C@@H]2C(=O)N1CCOCC1 (stereo not given in full),-2,12,5,-2,+
Cc1nc(C(=O)N2CCc3c([nH]c4ccccc34)C2c2cc(F)ccc2F)cs1 (stereo not given),1,133,1,5,16*
O=C(CN1C(=O)NC2(CCCC2)C1=O)NCc1cccc(Cl)c1,7,-10,-1,2,1
O=c1[nH]c2ccc(S(=O)(=O)N3CCCCC3)cc2[nH]1,1,-23,3,-3,1
Fc1ccccc1C1CCN(Cc2nc(CC3CC3)no2)C1 (stereo not given),5,-15,0,0,-1
CC(C)c1nc(SCC(=O)N2CCCCCC2)c2c(=O)n(C)c(=O)n(C)c2n1,0,-6,0,0,53*
Cn1c(N2CCOCC2)c(C#N)c2ccccc21,4,-11,-8,1,4
Cc1cc(C)n2c(SCC(=O)NC3CCCC(C)C3C)nnc2n1 (stereo not given),7,71,9,4,2
CCOc1ccc(OCCC(=O)OCC(=O)c2c(N)n(C)c(=O)n(C)c2=O)cc1,-4,-5,2,-6,-4
CC1Cc2ccccc2N1C(=O)CSc1ncccn1 (stereo not given),3,106,9,11,30*
O=C(NCCC1CCCCN1S(=O)(=O)c1ccccc1)C(=O)NC1CC1 (stereo not given),6,1,nt,3,-3
COc1ccc(-c2nnc3ccc(SCC(=O)Nc4nccs4)nn23)cc1OC,-1,-5,-7,5,0
CC1CN(CC(O)COc2ccc(C(C)C)cc2)CC(C)O1 (stereo not given),1,326*,3,8,6
CCc1ccc(S(=O)(=O)Nc2ccc(-c3nc4cccnc4s3)cc2)s1,1,9,nt,0,-2
CCN(CC(=O)Nc1ccc(NC(C)=O)cc1)C(=O)C1CCCC1,2,0,-4,3,103*
Cc1oc(-c2ccc(-c3ccccc3)cc2)nc1CN(CCO)C(C)C,6,7,-27,0,-3
CCN(CC)c1ccc(S(=O)(=O)N2CCOCC2)cc1NC(=O)CN1CCc2ccccc2C1,-7,-12,1,7,33*
CNC(=O)[C@@]1(C)C=C[C@@H](Cc2ccccc2)N1C(=O)OC,-5,271*,1,5,2
O=C(Cn1cncn1)c1ccccc1Br,5,357*,-1,-1,0
